# Screens (PubChem)
# Rows were chosen to be rich in hits. Some 21% of all compounds tested hit in one or more screens of this group.
# Pf growth 96h – inhibits malaria parasite growth, 96 h. P. falciparum luciferase reporter growth, 96 h. AID 504834. Potency, µM (highest dose often 28.7 µM), hits mostly inhibitors. 320,000 compounds, 6.9% hits
#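 Delayed-death screen, second-generation endpoint: infected erythrocytes, 2% hematocrit, 0.05% parasitemia final; 96 hours at 37 C, 5% CO2; luciferase detection reagent; luminescence decrease equals reduced growth.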
# Giardia FBPA inh – Giardia lamblia aldolase inhibition | A8B2U2 | purified Giardia FBPA | Potency, µM (series often up to 59.6 µM), hits mostly inhibitors | 290,000 compounds, 0.71% hits; further: nearly all actives have a fitted effect of over 55% in size
# Target sequence (A8B2U2 whole entry, looked up): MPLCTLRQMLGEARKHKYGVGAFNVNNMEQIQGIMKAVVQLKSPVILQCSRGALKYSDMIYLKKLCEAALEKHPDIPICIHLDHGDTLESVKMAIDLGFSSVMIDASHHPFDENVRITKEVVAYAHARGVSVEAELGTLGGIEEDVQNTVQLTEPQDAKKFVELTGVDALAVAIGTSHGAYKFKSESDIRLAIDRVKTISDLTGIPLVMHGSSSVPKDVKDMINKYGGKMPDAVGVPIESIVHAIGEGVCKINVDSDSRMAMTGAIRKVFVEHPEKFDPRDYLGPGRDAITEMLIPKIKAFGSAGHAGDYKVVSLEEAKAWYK
#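 40 nM FBPA preincubated 10 min at RT with compound (up to 57.5 uM final), then substrate plus GAPDH/TPI/NAD/arsenate coupling and diaphorase/resazurin added. Fluorescence read after 20 min at RT, 525/598 nm.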
# Cycloheximide cs – counter-screen hit for Shiga toxin inhibitors, cycloheximide; max response, %; cell reporter, cycloheximide protein synthesis inhibition counterscreen; AID 2314; 300,000 compounds, 12% hits; in the data active means max response mostly above about 13%, no sharp cut-off; inactive means mostly below about 14%; further: read at 38.3 µM for the half of the compounds with a filed dose
# Shiga inhibitor – Shiga toxin inhibition; Vero cells, Shiga toxin protein synthesis inhibition reporter; inhibition, % at 38.7 µM; 290,000 compounds, 9.2% hits; AID 2315; in the data active means inhibition mostly above about 28%, no sharp cut-off; inactive means mostly below about 43%
# Pf growth 48h – inhibits P. falciparum growth in the first generation, 48 h. 310,000 compounds, 5.9% hits. P. falciparum luciferase growth in erythrocytes, 48 h. Potency, µM (titrated, usually from 28.7 µM), most hits filed as inhibitors
#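 In quantitative HTS format, infected erythrocytes bearing luciferase-reporter parasites were treated for a single generation at 37 C. Luminescence after adding detection reagent served as the growth measure.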
# NS1 inh – influenza NS1 inhibition; 270,000 compounds, 0.4% hits; Potency, µM (doses to about 46.1 µM); calls by dose curve; further: actives are rising curves; nearly all actives have a fitted effect of over 50% in size
#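 Compounds were scored for reversing the slow growth caused by influenza A NS1 in S. cerevisiae, measured by optical density at 600 nm. Assay medium contained 2% galactose at pH 6.0; NS1-free yeast of the same strain were the positive control.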
# A number is an active result; 0 = inactive; ? = inconclusive; - = no result shown; [ ] = remark or other dose. Unless noted, the call rests on the fitted dose curve; in most records, active means well fitted curve in the direction sought with a large enough effect; inconclusive means small, poorly fitted or top-dose-only effect, or another doubt; inactive means no such curve, though single readings can be large; an effect the other way counts as inactive or inconclusive.
SMILES,Pf growth 96h,Giardia FBPA inh,Cycloheximide cs,Shiga inhibitor,Pf growth 48h,NS1 inh
COc1ccc(NC(=O)COc2cc(O)c3c(c2)OC(C)(C)CC3=O)cc1,0,0,0,0,0,0
COC(=O)CCC(=O)OC1(C)C(=O)C=C2C=C(CCCNC(=O)OC(C)(C)C)OC=C2C1=O (configuration not stated),-,0,-,-,-,-
O=C(O)CCCC(=O)Nc1ccc(OCc2nc3ccccc3s2)cc1,0,0,50,98,0,0
Cc1ccc2[nH]c(-c3cccc(N)c3)cc2c1,0,0,30.3,97.4,0,0
O=C(NC1CC1)c1ccc2c(c1)ncn2C1CCCC1,0,0,33,69,0,0
COc1ccc(C2CCCN2C(=S)Nc2cccc(C)c2)cc1OC (configuration not stated),?,0,0,0,12µM,-
O=C(c1cccc(F)c1)N1CCN(C(=O)C(c2ccccc2)c2ccccc2)CC1,0,0,0,0,0,0
CC(NC(=O)c1ccc(F)cc1F)C1CC2CCC1C2 (configuration not stated),0,0,0,0,0,0
CCOC(=O)c1c(S(=O)(=O)N2CCC(C)CC2)c(C)n(C)c1C,8.3µM,0,0,0,0,?
CCC(=O)N(C1=C(NC(C)C)C(=O)c2ccccc2C1=O)C(C)C,0.0657µM,?,0,0,0.131µM,0
Cc1ccc(C(=O)OCc2cn(-c3ccccc3)nn2)cc1,?,0,0,0,13.1µM,-
O=C(CCCn1cnc([N+](=O)[O-])n1)Nc1cccc(O)c1,0,0,0,0,0,-
Cc1ccc(/C=C/C(=O)Nc2nnc(C)s2)o1,0,0,0,61,0,0
Cc1ccc(C)c(NC(=S)Nc2ncccc2C)c1,?,?,36,134,0,0
COc1ccccc1-n1c(SCC(=O)Nc2ccc(NC(C)=O)cc2)nc2c([nH]c3ccccc32)c1=O,13µM,0,0,0,0,?
N#Cc1cnc(NOCc2ccc(Cl)cc2)nc1,0,0,0,0,0,-
CCOc1cc(OCC)cc(C(=O)O)c1,0,0,0,0,?,0
Cc1ccc(-c2noc(CN3CCC(C(N)=O)CC3)n2)cc1,0,0,41,84,0,0
c1ccc2c(-c3c[nH]c4ccccc34)c3ccccc3nc2c1,3.7µM,0,0,0,?,0
Cc1ccc(OCCN2CCN(CC(O)Cn3c4ccccc4c4ccccc43)CC2)cc1 (configuration not stated),0,?,0,0,2.6µM,0
O=C(NCCCn1ccnc1)c1cc(Cl)cc(Cl)c1,0,0,0,0,0,0
CCCN(CC(=O)Nc1ccccc1C)C(=O)C1CCN(S(=O)(=O)c2ccccc2C(F)(F)F)CC1,?,-,-,-,9.28µM,-
Cc1cccc(NC(=O)Cc2cccs2)n1,0,0,33,69,0,0
Cc1noc(C)c1S(=O)(=O)N(CC(=O)O)c1ccc2c(c1)OCO2,5.9µM,0,0,0,0,0
Nc1ccccc1SCC(=O)Nc1nc(-c2ccccc2)cs1,?,0,20.1,0,0,0
SMILES,Pf growth 96h,Giardia FBPA inh,Cycloheximide cs,Shiga inhibitor,Pf growth 48h,NS1 inh
CCc1ccc(/C=C2\Oc3cc(OC(=O)N4CCOCC4)ccc3C2=O)cc1,10µM,0,0,0,?,0
Cc1ccc2c(c1)CCCN2C(=O)c1cc(C)on1,0,-,0,0,0,0
Cc1nn(CC(O)CN2c3ccccc3Sc3ccccc32)c(C)c1Br (configuration not stated),2.6µM,0,0,0,-,0
COc1ccc(S(=O)(=O)NCCCN2CCCC2=O)c(OC)c1,0,-,0,0,0,0
CC#C[C@]1(O)CC[C@H]2C3C=C(C)C4=CC(=O)C=C[C@]4(C)[C@H]3[C@@H](O)C[C@@]21C (some centres not stated),-,0,0,0,-,-
Cc1cc2c3c([nH]c2cc1S(=O)(=O)NCc1ccc(CN2CCCCCC2)o1)CCCC3=O,0,0,0,0,?,0
CC(=O)N(C)C1=C(N2CCOCC2)C(=O)c2ccccc2C1=O,0.29µM,?,0,0,2.1µM,0
O=C(Nc1ccccc1[N+](=O)[O-])c1cccc(N2C(=O)CCC2=O)c1,?,0,0,0,0,0
COc1cccc(N2CCN(C(=O)c3ccc(-c4ccccc4)cc3)CC2)c1,?,-,0,0,0,0
Nc1ncnc2c1ncn2CCc1ccccc1,?,0,29,44,0,0
Cc1ccc(-c2csc(Cc3nc(-c4ccc5c(c4)CCC(=O)N5)cs3)n2)cc1,0,0,0,0,0,0
CCN(CC)CCCN1C(=O)C(=O)/C(=C(/O)c2ccc3c(c2)OCCO3)C1c1ccco1 (configuration not stated),0[5.75 µM],0,46.5,0,0,0
O=C(/C=C/c1ccccc1)Nc1cccnc1Cl,0,0,42.0,104.5,0,0
O=C(CSc1ccc(-c2ccc(Cl)cc2)nn1)N1CCCc2ccccc21,?,0,12.9,0,0,0
CCOCCCNC(=O)c1cc(Sc2ccc(F)cc2)nc2ccccc12,13µM,0,0,0,0,0
O=C(N/N=C/c1ccco1)Nc1ccccc1,0,0,29.3,102.0,0,0
COC(=O)N/N=C(\C)c1cccc(C(F)(F)F)c1,0,0,29,0,0,-
Cc1ccc(CSc2nnc(C)c(=O)n2N)cc1,0,0,12,0,0,0
CCCc1cc2c(cc1NC(=O)c1ccc(Br)cc1)OCO2,0,0,0,0,0,0
COc1ccc(CNC(=O)CSc2nc3ccccc3n2C(C)=O)cc1,0,0,0,0,0,0
Cc1ccc2nc(NC(=O)CCNS(=O)(=O)c3cccs3)sc2c1,0,0,25.7,79.4,0,0
Cc1ccc(S(=O)(=O)N2CCCCC2)cc1C(=O)OC(C)C(=O)NC1CCCCC1C (configuration not stated),13µM,-,-,-,?,-
COc1ccc(/C(O)=C/C(=O)C(=O)NNC(=O)C(O)(c2ccccc2)c2ccccc2)cc1,?,0,0,0,0,0
O=C1N(Cc2cccc(Cl)c2)C[C@@H]2C[C@@H](c3ccccn3)N3CCC[C@@]123,?,0,0,0,?,0
COc1ccc(CN=C2NN=C(c3ccc(Cl)cc3)CS2)cc1,?,0,21,52,0,-
